Results as given in PubChem BioAssay (NCI).
About 79,000 compounds went through this panel and 15% of them were active in at least one assay; those are over-represented in the sample as a whole. Activity calls are given as the source filed them. No stated cut-off is given here; in the data, active means growth inhibition above about 70%; inactive means the rest.

What was measured:
[1] = NCI Yeast Anticancer Drug Screen. Data for the rad52 strain (AID 147);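 further: 0% = growth of vehicle-treated control cultures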; conditions: S. cerevisiae rad52 mutant growth inhibition, stronger effect = higher value
Procedure, shortened: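 Growth of repair-deficient yeast cells was compared between compound-treated and vehicle-treated cultures to give percent inhibition.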

[2] = NCI Yeast Anticancer Drug Screen. Data for the wt1 strain (AID 149);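 further: 0% = growth of vehicle-treated wt1 cultures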; conditions: S. cerevisiae wt1 strain (SPY 50644) growth inhibition, stronger effect = higher value
Procedure, shortened: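 The wt1 strain was treated with compounds, and growth was compared with vehicle-treated cultures to give inhibition.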

[3] = NCI Yeast Anticancer Drug Screen. Data for the rad50EPP+ strain (AID 151);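 further: 0% = growth of vehicle-treated control cultures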; conditions: S. cerevisiae rad50 mutant strain, stronger effect = higher value
Procedure, shortened: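 Measured: growth inhibition of rad50EPP+ yeast. Reference: vehicle-treated controls. Screen uses strains with defined genetic alterations in DNA damage repair or cell cycle control.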

[4] = NCI Yeast Anticancer Drug Screen. Data for the mgt1 strain (AID 153); conditions: S. cerevisiae mgt1 mutant growth inhibition, stronger effect = higher value
Procedure, shortened: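 Compounds were applied to mgt1 mutant yeast, and growth was then compared against vehicle-treated control cultures to give percent inhibition.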

[5] = NCI Yeast Anticancer Drug Screen. Data for the rad50 strain (AID 155);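 further: 0% = growth of vehicle-only cultures of the same strain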; conditions: S. cerevisiae rad50 strain growth inhibition, stronger effect = higher value
Procedure, shortened: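 Cells are treated with compound, grown, and their growth is then scored against vehicle-only cultures of the same repair-deficient yeast strain.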

[6] = NCI Yeast Anticancer Drug Screen. Data for the mec2-1 strain (AID 157); conditions: S. cerevisiae mec2-1 strain, stronger effect = higher value
Procedure, shortened: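 Compounds were applied to mec2-1 yeast cells. Their growth was then compared with that of vehicle-treated cultures to give growth inhibition.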

[7] = NCI Yeast Anticancer Drug Screen. Data for the rad14 strain (AID 159);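 further: 0% = growth of vehicle-treated control cultures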; conditions: S. cerevisiae rad14 strain growth inhibition, stronger effect = higher value
Procedure, shortened: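 Readout: yeast growth inhibition, referenced to vehicle-only cultures. Strain bears a defined alteration in DNA damage repair.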

[8] = NCI Yeast Anticancer Drug Screen. Data for the CLN2oe strain (AID 163);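 further: 0% = growth of vehicle-only control cultures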; conditions: S. cerevisiae CLN2oe strain, stronger effect = higher value
Procedure, shortened: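 Cells of an engineered yeast line with disturbed cell-cycle regulation are treated with compound. Inhibition of growth is then calculated relative to the vehicle-treated reference.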

[9] = NCI Yeast Anticancer Drug Screen. Data for the cln2 rad14 strain (AID 165);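 further: 0% = growth equal to vehicle treated cultures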; conditions: S. cerevisiae cln2 rad14 strain, stronger effect = higher value
Procedure, shortened: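 Strain: cln2 rad14 yeast, altered in cell cycle control and DNA damage repair. Read-out: growth inhibition vs vehicle.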

[10] = NCI Yeast Anticancer Drug Screen. Data for the bub3 strain (AID 167); conditions: S. cerevisiae bub3 mutant strain, stronger effect = higher value
Procedure, shortened: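 Part of a panel of yeast mutants defective in DNA damage repair or cell cycle regulation. Each strain is grown with compound, and inhibition is calculated relative to solvent-treated cultures.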

[11] = NCI Yeast Anticancer Drug Screen. Data for the wt2 strain (AID 169);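 further: 0% = growth of vehicle-treated yeast cultures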; conditions: S. cerevisiae wt2 strain growth inhibition, stronger effect = higher value
Procedure, shortened: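 Growth of compound-treated yeast is measured and expressed as inhibition relative to vehicle-only controls.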

[12] = NCI Yeast Anticancer Drug Screen. Data for the mlh1 strain (AID 171);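 further: 0% = growth of vehicle-treated control cultures of the same strain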; conditions: S. cerevisiae mlh1 strain growth inhibition, stronger effect = higher value
Procedure, shortened: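 Test agents were incubated with yeast bearing a defined DNA damage repair or cell cycle control alteration; values are growth inhibition normalised to vehicle-treated cultures.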

[13] = NCI Yeast Anticancer Drug Screen. Data for the sgs1 strain (AID 173);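 further: 0% = growth of vehicle-only control cultures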; conditions: S. cerevisiae sgs1 mutant, stronger effect = higher value
Procedure, shortened: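 Strain with an altered DNA repair or cell cycle pathway exposed to compound. Growth then measured. Value = inhibition versus vehicle control.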

[14] = NCI Yeast Anticancer Drug Screen. Data for the mlh1 rad18 strain (AID 175); conditions: S. cerevisiae mlh1 rad18 strain growth inhibition, stronger effect = higher value
Procedure, shortened: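 A repair-deficient yeast strain is exposed to test compound, and growth is scored relative to vehicle-treated controls.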

[15] = NCI Yeast Anticancer Drug Screen. Data for the rad18 strain (AID 177); conditions: S. cerevisiae rad18 mutant growth inhibition, stronger effect = higher value
Procedure, shortened: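 DNA-repair-defective yeast; compound treatment; growth inhibition scored against vehicle.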

[16] = at 5.0 µM (retest, dose inferred, filed as 0.5)
[17] = at 50.0 µM (retest, dose inferred, filed as 5.0)

Measured: growth inhibition

O=C(O)CNC(c1ccccc1)(c1ccccc1)c1ccccc1
active: [1]; at 33.0 µM 92% | [1]; at 100.0 µM 98% | [2]; at 33.0 µM 83% | [2]; at 100.0 µM 97% | [4]; at 33.0 µM 87% | [4]; at 100.0 µM 96% | [5]; at 33.0 µM 87% | [5]; [17] 97% | [5]; at 50.0 µM 86.3% | [5]; at 100.0 µM 96% | [6]; at 33.0 µM 91% | [6]; [17] 91% | [6]; at 50.0 µM 90% | [6]; at 100.0 µM 99% | [7]; at 33.0 µM 90% | [7]; at 100.0 µM 98% | [8]; at 33.0 µM 85% | [8]; at 100.0 µM 98% | [9]; [17] 99% | [9]; at 50.0 µM 86.3% | [10]; at 33.0 µM 94% | [10]; [17] 97% | [10]; at 50.0 µM 90.7% | [10]; at 100.0 µM 98% | [11]; at 33.0 µM 82% | [11]; at 100.0 µM 98% | [12]; at 33.0 µM 82% | [12]; at 100.0 µM 97% | [13]; at 33.0 µM 89% | [13]; at 100.0 µM 97% | [14]; [17] 91% | [14]; at 50.0 µM 89.9% | [15]; at 33.0 µM 89% | [15]; at 100.0 µM 97%
inactive: [1]; at 1.2 µM -9% | [1]; at 3.7 µM -2% | [1]; at 11.0 µM -2% | [2]; at 1.2 µM -15% | [2]; at 3.7 µM -9% | [2]; at 11.0 µM -25% | [3]; at 1.2 µM 11% | [3]; at 3.7 µM 4% | [3]; at 11.0 µM -6% | [3]; at 33.0 µM -3% | [3]; at 100.0 µM -5% | [4]; at 1.2 µM 19% | [4]; at 3.7 µM 13% | [4]; at 11.0 µM 16% | [5]; at 1.2 µM -10% | [5]; at 3.7 µM -2% | [5]; [16] 43% | [5]; at 11.0 µM -2% | [6]; at 1.2 µM -1% | [6]; at 3.7 µM 12% | [6]; [16] 35% | [6]; at 11.0 µM 6% | [7]; at 1.2 µM -2% | [7]; at 3.7 µM -6% | [7]; at 11.0 µM -6% | [8]; at 1.2 µM -14% | [8]; at 3.7 µM -12% | [8]; at 11.0 µM -6% | [9]; [16] 18% | [10]; at 1.2 µM -5% | [10]; at 3.7 µM 13% | [10]; [16] -8% | [10]; at 11.0 µM 24% | [11]; at 1.2 µM -27% | [11]; at 3.7 µM -20% | [11]; at 11.0 µM -9% | [12]; at 1.2 µM -32% | [12]; at 3.7 µM -29% | [12]; at 11.0 µM -20% | [13]; at 1.2 µM 3% | [13]; at 3.7 µM 3% | [13]; at 11.0 µM 5% | [14]; [16] 37% | [15]; at 1.2 µM -5% | [15]; at 3.7 µM -6% | [15]; at 11.0 µM -4%
